LASV entry inh: Lassa virus entry inhibition | Lassa virus pseudotype entry inhibition, cell reporter | 300,000 compounds, 1.2% hits | Potency, µM (series often up to 37.9 µM), for the others: top-dose activity change, negative = inhibition, usual class: inhibitors; calls by dose curve; tested in HEK293 cells; note: potency is the fitted concentration of half-maximal effect; nearly all actives have a fitted effect of over 50% in size
Vaccinia Venus: inhibitors of vaccinia virus (Venus reporter); Potency, µM (titrated, usually from 36.5 µM), for the others: at the top dose activity change, negative = inhibition, most hits filed as inhibitors; Vaccinia virus Venus reporter expression, fluorescence; 330,000 compounds, 0.46% hits; calls by dose curve; tested in A549 cells; note: potency is the fitted concentration of half-maximal effect; nearly all actives have a fitted effect of over 30% in size
VACV mCherry inh: inhibitors of vaccinia virus infection (mCherry reporter signal). Vaccinia virus mCherry reporter infection, fluorescence. Potency, µM (doses to about 36.5 µM), for the others: top-dose activity change, negative = inhibition, usual class: inhibitors. 310,000 compounds, 0.63% hits. AID 720579; calls by dose curve; tested in A549 cells; note: potency is the fitted concentration of half-maximal effect; nearly all actives have a fitted effect of over 35% in size
HCMV antiviral: human cytomegalovirus inhibition; AID 1259415; HFF cells, HCMV-luciferase reporter, 72 h; hits give low values; activity change, negative = inhibition, % at 57.5 µM; 410,000 compounds, 4.5% hits; in the data active = activity change below about -60%; inconclusive = no clear call, values can overlap the other calls; inactive = above about -39%
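Luciferase read-out from HCMV-luciferase-infected HFFs (MOI 1 PFU/cell) 72 h post infection at 37C; compounds added after 16 h cell attachment; activity normalized between buffer-only basal and Salinomycin (10uM) inhibitor controls.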
MARV entry inh: blocks Marburg virus binding to or entry into cells; 300,000 compounds, 1.8% hits; Potency, µM (series often up to 37.8 µM), without a hit: at the highest dose activity change, negative = inhibition, most hits filed as inhibitors; Marburg virus pseudotyped entry inhibition, cell reporter; calls by dose curve; tested in HEK293 cells; note: potency is the fitted concentration of half-maximal effect
FMDV inh: antivirals against foot and mouth disease virus. FMDV antiviral cell-based qHTS. Potency, µM (doses to about 57.9 µM), inactives show top-dose activity change, negative = inhibition, most hits filed as inhibitors. 410,000 compounds, 1.2% hits. AID 1159524; calls by dose curve; tested in HEK293T cells; note: read-out not given here; potency is the fitted concentration of half-maximal effect; nearly all actives have a fitted effect of over 45% in size
The depositor's hits bear a star; i = inactive; ? = inconclusive; · = no result shown; [ ] = remark or other dose. Most compounds without a hit are left out; they make up all but 6.5% or so of the library. % is set by controls: 0 for no effect and ±100 for the full control effect.

SMILES	LASV entry inh	Vaccinia Venus	VACV mCherry inh	HCMV antiviral	MARV entry inh	FMDV inh
CS(=O)(=O)N1CC(=O)N2[C@@H](CO)[C@H](c3ccc(Br)cc3)[C@@H]2C1	·	·	·	8.5	·	·
COc1ccc(C(=O)NCC2CCCO2)cc1S(=O)(=O)N1CCCc2ccccc21 (stereo unspecified)	?	-15.6%	i	-2.3	?	26.3%
Cc1ccc(S(=O)(=O)Nc2ccc3nc(N)sc3c2)cc1	-7.8%	·	·	-88.8*	-26.2%	40.9%
CC(=O)N1CCN(Cc2ccc(Cl)nc2)CC1	-1.8%[46.1 µM]	-10.3%	i	-78.2*	11.1%[46.1 µM]	-8.0%
COc1ccc(OC)c(S(=O)(=O)N2CCc3ccccc32)c1	8.3%	-21.3%	i	3.9	?	14.2%
COc1ccc(/C(C)=N/NC(=O)c2cccc(S(=O)(=O)N3CCCC3)c2)c(O)c1	?	?	5.62µM*	-90.3*	?	-25.6%
CN(C(=O)c1cccc(NC(=O)Cc2ccc(NC(=O)C3CCCN(C(=O)CCc4ccccc4)C3)cc2)c1)C1CCC1 (stereo unspecified)	·	?	?	-32.2	·	17.8µM*
O=C(CSc1ncc2c(n1)-c1cc(Cl)ccc1N(Cc1ccccc1)S2(=O)=O)Nc1ccc(F)cc1F	?	-26.8%	-13.6%	-98.1*	·	?
COc1cc(NC(=O)c2cccc(Cl)c2Cl)ccc1NC(=O)c1cc2ccccc2o1	-5.3%[46.1 µM]	-10.6%	-21.1%	-25.7	·	0.0%
Cc1sc2nc(C3CC3)nc(SCC(=O)NCc3ccco3)c2c1C	-21.2%	-25.2%	-4.4%	7.0	1.7%	·
CCOc1ccc(NC(=O)Cn2c(=O)n(-c3ccccc3)c(=O)c3c4c(sc32)CCCC4)cc1	20.6%[46.1 µM]	-4.0%	-2.9%	22.1	-0.1%[46.1 µM]	-19.9%
O=C(Nc1cccc(S(=O)(=O)C(F)F)c1)c1ccc(S(=O)(=O)N2CCCC2)cc1	5.01µM*	?	-0.2%	?	?	-11.3%
Cc1ccc(NC(=O)c2sc3nc4c(cc3c2N)CN(Cc2ccccc2)CC4)cc1	18.9%[46.1 µM]	?	?	-63.2*	?	-20.3%
CCc1ccc(CNC(=O)CN2C(=O)CSc3c2c(C)nn3-c2ccccc2)cc1	-20.3%[46.1 µM]	-6.3%	15.9%	-36.7	·	-5.4%
CN(C(=O)c1cccc(NC(=O)Cc2ccc(NC(=O)C3CCCN(C(=O)CCc4ccccc4)C3)cc2)c1)C1CCCC1 (stereo unspecified)	·	?	15.8µM*	-71.6*	·	?
O=c1c2ccccc2nc(/C=C/c2ccccc2F)n1-c1ccccc1O	·	·	·	-91.5*	·	?
COc1ccc(-n2c(C)nc3c(cnn3-c3ccc(Cl)cc3)c2=O)cc1	-8.0%	?	?	-76.8*	?	?
O=C(CSc1n[nH]c(=O)[nH]c1=O)c1ccccc1	-2.0%	?	·	-66.6*	4.4%	-16.4%
CC(C)CNC(=O)c1c(N)n(Cc2ccc3c(c2)OCO3)c2nc3ccccc3nc12	-4.3%	·	·	-80.2*	?	-17.3%
COc1cc(-n2c(N)c(C(=O)NCc3ccco3)c3nc4ccccc4nc32)cc(OC)c1OC	-17.6%	·	·	-39.2	?	-12.8%
Cc1cc(NC(=O)C2CCN(S(=O)(=O)c3cccc4nsnc34)CC2)ccc1Br	21.2%[46.1 µM]	-11.7%	i	?	-7.1%[46.1 µM]	-20.6%
CN(C)c1nc(-c2ccccn2)nnc1-c1ccccc1	?	?	8.91µM*	-102.8*	?	-1.8%
CCCCC(CC)CNC(=O)CCCCCn1c(=O)[nH]c2ccsc2c1=O (stereo unspecified)	17.8%[46.1 µM]	-9.7%	-11.6%	-22.7	-24.5%[46.1 µM]	-8.4%
COc1ccc(NC(=O)c2cc(S(=O)(=O)N3CCCC3)ccc2OC)cc1	2.7%[46.1 µM]	-5.8%	i	?	·	6.2%
C[C@@H]1CC2=CCCC2[C@]2(O1)C(=O)Nc1cccc(Br)c12 (stereo partly specified)	·	·	·	·	1.3%[14.2 µM]	·
COc1ccc(NC(=O)/C=C\C(=O)N(c2ccc(C(C)C)cc2)C(C(=O)NCc2ccco2)c2ccc(C)cc2)cc1 (stereo unspecified)	-36.2%[46.1 µM]	?	?	-11.0	·	-17.8%
CCCS(=O)(=O)NCc1c(C)ncc2c1CCN(C(=O)/C=C/c1cccc(Cl)c1)C2	·	15.4%	-6.9%	·	·	-10.9%
COc1cccc(C(=O)NC(C)c2cccc3ccccc23)c1OC (stereo unspecified)	?	-1.0%	-5.1%	?	5.62µM*	-6.7%
